HDAC3 inh = HDAC3 deacetylase inhibitors, primary screen, biochemical, fluorescence, cell-free homogeneous. inhibition, % at 8.3 µM. AID 2718, 2010. hit rate 0.15% among 320,000. recombinant HDAC3, fluorogenic peptide/trypsin coupled; in the data active = inhibition above about 26%, passing the limit was not always enough
Target sequence (O15379 whole entry, looked up): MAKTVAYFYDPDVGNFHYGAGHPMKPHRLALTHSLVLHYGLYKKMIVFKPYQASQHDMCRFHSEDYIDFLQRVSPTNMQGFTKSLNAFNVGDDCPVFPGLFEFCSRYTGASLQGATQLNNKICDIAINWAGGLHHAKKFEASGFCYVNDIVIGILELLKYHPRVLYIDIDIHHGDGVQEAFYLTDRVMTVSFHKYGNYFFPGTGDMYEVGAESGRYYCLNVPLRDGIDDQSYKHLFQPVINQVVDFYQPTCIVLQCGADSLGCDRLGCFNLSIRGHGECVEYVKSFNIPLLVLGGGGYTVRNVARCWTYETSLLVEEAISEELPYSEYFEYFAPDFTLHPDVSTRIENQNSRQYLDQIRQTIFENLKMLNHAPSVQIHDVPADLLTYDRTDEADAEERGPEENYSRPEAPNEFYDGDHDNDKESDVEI
LANA-H2A inh = blockers of LANA interaction with H2A/H2B – biochemical, FP readout, HTS, primary screen; Protein LANA1 (Human herpesvirus 8 type P (isolate GK18)), Q9QR71; cell-free LANA-H2A/H2B peptide, fluorescence polarization; inhibition, % (concentration not given with the values); hit rate 0.6% among 320,000; in the data active = inhibition mostly above about 10%, no sharp cut-off; inactive = mostly below about 6.7%
HTR2A ag = mouse Htr2a agonists via beta-arrestin recruitment, primary screen, cell-based, luminescence; 5-hydroxytryptamine receptor 2A (Mus musculus), P35363; CHO-K1 mHTR2A beta-arrestin complementation; percent of 30 µM serotonin response; activation, % at 7.6 µM; hit rate 0.66% among 360,000;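 active = activation above a run cutoff, the mean activation of all tested compounds plus 3 SD, cut at about 14% in these data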;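 also: 0% = plate median of compound wells and 100% = 30 µM serotonin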
Fh CTSL1 inh = Fasciola hepatica cathepsin L1 inhibitors, primary screen, counter-screen for PFM18AAP inhibitor project, biochemical, QFRET, fluorogenic peptide substrate. recombinant F. hepatica cathepsin L1, Z-Leu-Arg-MCA fluorescence. hit rate 0.49% among 300,000. inhibition, % at 5.96 µM. AID 1906, 2009;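 active = inhibition above the mean of all tested compounds plus 3 SD, set per screening campaign, cut at about 17% in these data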;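 also: 0% = plate median of test compound wells and 100% = 1 µM Z-Phe-Ala-diazomethylketone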
OPRM1 ag = OPRM1 agonists via beta-arrestin recruitment, confirmation, counter-screen for mouse HTR2A agonist project, cell-based, luminescence, single concentration; shares compounds with HTR2A ag; U2OS OPRM1 beta-arrestin PathHunter; DMSO 0%, DAMGO 9.3 µM 100%; activation, % at 9.3 µM; hit rate 5.3% among 2,300; AID 624380, 2012;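 active = mean activation above the mean of DMSO-only wells plus 3 SD, cut at about 0.5% in these data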
m5-HT2A ag conf = mouse HTR2A agonists, beta-arrestin recruitment, confirmation, cell-based, luminescence, CHO-K1 PathHunter, triplicate | activation, % at 7.6 µM | DMSO 0%, 30 µM serotonin 100% | hit rate 19% among 2,300 | AID 624381, 2012 | shares compounds with HTR2A ag;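 active = mean activation across triplicates above the hit threshold derived in the original primary screen, cut at about 15% in these data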
* hit, by the source's call. Rows were chosen to be rich in hits. Some 1.7% of all compounds tested hit in one or more screens of this group.

Screening CCCc1cc(CCC)n2nc(N)nc2n1 returned HTR2A ag 15*, OPRM1 ag 0 and m5-HT2A ag conf -3.
Screening Cc1n[nH]c(=O)c2c(NC(=O)CSc3nn(-c4ccccc4)c(=S)s3)oc(C)c12 returned HDAC3 inh 13, LANA-H2A inh -2, HTR2A ag -2 and Fh CTSL1 inh 3.
COc1ccc2oc(C(=O)OCC(=O)N3CCCC(C)C3)c(C)c2c1 (configuration not stated) was read as HDAC3 inh -28, LANA-H2A inh 5, HTR2A ag 20*, Fh CTSL1 inh 3, OPRM1 ag -1 and m5-HT2A ag conf -3.
Screening O=C(CCC(=O)N1CCN(c2ccccc2F)CC1)c1ccc(Cl)s1 returned HDAC3 inh 1, LANA-H2A inh -2, HTR2A ag 19*, OPRM1 ag 0 and m5-HT2A ag conf -5.
COC(=O)Cn1c(=O)c2c(nc3n2CC(C)CN3CCc2ccccc2)n(C)c1=O (configuration not stated) was read as HTR2A ag 3.
COc1ccc(-n2c(SCC(=O)Nc3cc(C)on3)nc3ccccc3c2=O)cc1Cl was read as HDAC3 inh -5, LANA-H2A inh -1, HTR2A ag 5 and Fh CTSL1 inh 2.
Screening N#Cc1c(-c2ccccc2)nc(SCc2cccc(Cl)c2)[nH]c1=O returned HDAC3 inh 8, LANA-H2A inh 4, HTR2A ag -7 and Fh CTSL1 inh 0.
`CCN(CC)C(=O)c1c(-c2ccccc2)oc2ccc(OC)cc12` gave HDAC3 inh 1, LANA-H2A inh 6, HTR2A ag 15*, Fh CTSL1 inh -3, OPRM1 ag 0 and m5-HT2A ag conf -4.
Screening O=C(Nc1ccccn1)c1ccc(S(=O)(=O)N2CCCCCC2)cc1 returned HDAC3 inh -6, LANA-H2A inh 2, HTR2A ag 15*, Fh CTSL1 inh -10, OPRM1 ag 0 and m5-HT2A ag conf -3.
For CC(C)CC(=O)Nc1ccc(C(=O)COC(=O)CN2C(=O)NC3(CCCCC3C)C2=O)cc1 (configuration not stated) the results were HTR2A ag 18*, OPRM1 ag 0 and m5-HT2A ag conf 2.
For Cc1ccc(-n2nc3c(=O)n(CCCC(=O)NCCN4CCN(C)CC4)nc(C)c3c2C)cc1 the results were HDAC3 inh -2, LANA-H2A inh -1, HTR2A ag 21*, Fh CTSL1 inh -6, OPRM1 ag 0 and m5-HT2A ag conf 1.
`Cc1ccccc1CC(=O)N1CCN(S(=O)(=O)c2cccs2)CC1` gave HDAC3 inh -9, LANA-H2A inh -2, HTR2A ag 16*, Fh CTSL1 inh -2, OPRM1 ag 0 and m5-HT2A ag conf -5.
NC(=O)C1CCN(CC(=O)Nc2ccc3c(c2)OCCO3)CC1 was read as HDAC3 inh 4, LANA-H2A inh 2 and HTR2A ag -2.
`CCOC(=O)CSc1ncnc2c1nnn2-c1ccc(F)cc1` gave HDAC3 inh 2, LANA-H2A inh 0, HTR2A ag 3 and Fh CTSL1 inh -1.
`Cc1ccc(NC(=O)CCNS(=O)(=O)c2ccc3[nH]c(=O)oc3c2)c(Cl)c1` gave HDAC3 inh 8, LANA-H2A inh 2, HTR2A ag 2 and Fh CTSL1 inh -5.
`C=C(C)CSc1nc2ncccc2[nH]1` gave HDAC3 inh 1, LANA-H2A inh 0, HTR2A ag 22*, Fh CTSL1 inh -2, OPRM1 ag -1 and m5-HT2A ag conf -3.
CCCNC(=O)Cn1c(=O)/c(=C/c2ccc(-c3cccc([N+](=O)[O-])c3)o2)s/c1=C\C(=O)C(C)(C)C was read as HTR2A ag -1.
